Results: PubChem BioAssay
The source made the active and inactive calls.

Legend:
[1] = A549 cell viability effects, profiling panel, calcein-AM fluorescence, 48 h, basal (AID 1162); settings: higher = more signal
[2] = adipocyte viability effects, profiling panel, cell-based, 3T3-L1 adipocytes, calcein-AM fluorescence, 48 h, basal (AID 1163); settings: 3T3-L1 adipocytes viability, higher = more signal
[3] = HepG2 cell viability effects, profiling panel, calcein-AM fluorescence, 48 h, basal (AID 1164); settings: higher = more signal
[4] = MM1S cell viability effects, profiling panel, calcein-AM fluorescence, 48 h, basal (AID 1165); settings: higher = more signal;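 note: viability of MM1S multiple myeloma cells under basal unstimulated conditions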
[5] = basal RPMI8226 viability, no added stimulus, profiling panel, cell-based, calcein-AM fluorescence, 48 h, PK04 Diversity Set (AID 1166); settings: RPMI8226 myeloma viability, higher = more signal;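 note: cells grown under basal conditions without added stimulus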
[6] = basal HepG2 mitochondrial membrane potential changes, profiling panel, cell-based, JC-1 fluorescence, 24 h, 100 nL compound (AID 1167); settings: higher = more signal
[7] = basal 3T3-L1 adipocyte mitochondrial potential changes, profiling panel, cell-based, JC-1 fluorescence, 3T3-L1 adipocytes, 24 h, 100 nL compound (AID 1168); settings: JC-1 mitochondrial fluorescence, higher = more signal, called active from +8 up or from −8 down
[8] = basal RPMI8226 mitochondrial membrane potential changes, profiling panel, cell-based, JC-1 fluorescence, 24 h, 100 nL compound (AID 1169); settings: RPMI8226 myeloma, JC-1 mitochondrial potential fluorescence, higher = more signal
[9] = basal MM1S mitochondrial membrane potential changes, profiling panel, cell-based, JC-1 fluorescence, 24 h, 100 nL compound (AID 1170); settings: higher = more signal
[10] = A549 lung cancer cell viability effects, profiling panel, resazurin fluorescence, 24 h, PK04 Diversity Set (AID 1171); settings: higher = more signal, called active from +8 up or from −8 down
Note: test concentration not given here.

Compound | z-score [1] | z-score [2] | z-score [3] | z-score [4] | z-score [5] | z-score [6] | z-score [7] | z-score [8] | z-score [9] | z-score [10]
CCOC(=O)[C@H](Cc1ccccc1)NC(=O)CCC1CC(OC(=O)NCc2cccc3ccccc23)CC2(CCCC(COC(=O)NCCOc3ccccc3)O2)O1 (stereo not given in full) | 0.128 | 0.0331 | -0.175 | 0.992 | -0.634 | 0.161 | 0.0327 (inactive) | 0.113 | -0.883 | 0.0235 (inactive)
COC(=O)[C@@H]1CC[C@H](C)[C@@H](c2ccc(Br)cc2)N1C(=O)C(F)(F)F | -0.0701 | -0.0882 | -0.434 | -1.24 | 0.468 | 0.399 | 0.0984 (inactive) | 0.508 | 0.554 | 0.839 (inactive)
COC(=O)[C@@H]1CC[C@H](C)[C@@H](c2ccc(C)cc2)N1C(=O)c1ccc(C=NO[C@@H](C)c2cc(-c3c(C)cc(C)cc3C)no2)cc1 | 0.203 | -0.576 | 1.38 | -0.56 | 0.148 | 3.24 | 0.161 (inactive) | 0.239 | -0.749 | -0.462 (inactive)
CC(CCN1CCCc2nc(C)c(C)cc21)=NO[C@@H](C)c1cn([C@H](CO)Cc2ccccc2)nn1 | 1.11 | -0.189 | -0.136 | 0.33 | 0.049 | 0.38 | 0.733 (inactive) | -0.0733 | -0.762 | -0.131 (inactive)
O=C1[C@H]2[C@H]3[C@H](O)[C@H](O)CC(=NOCc4ccccc4)[C@H]3CC[C@H]2C(=O)N1C1CCCCC1 | 0.519 | -0.228 | 0.734 | -0.618 | -0.498 | -1.3 | 0.028 (inactive) | -0.16 | -0.847 | -0.329 (inactive)
O=C1[C@H]2[C@H]3[C@H](O)[C@H](O)CC(=NOCc4ccccc4)[C@@H]3CC[C@H]2C(=O)N1c1cccc(Oc2ccccc2)c1 | 0.794 | -0.746 | -0.505 | 0.213 | 0.3 | -0.231 | -0.145 (inactive) | 0.542 | -1.68 | -0.227 (inactive)
COC(=O)CC=C[C@@H](C)[C@@H](C=NOC[C@@H](C)[C@H](OCc1ccccc1)C(C)C)NS(=O)(=O)c1ccc(C)cc1 | 0.0174 | 0.502 | -0.692 | -0.726 | -0.96 | -0.685 | -2.09 (inactive) | -0.129 | -0.00529 | 0.0101 (inactive)
CC(CCN1CCCCc2nc(C)c(C)cc21)=NO[C@H](C)c1cn([C@@H]2COC[C@H]2O)nn1 | 0.368 | -0.807 | 0.251 | 0.287 | 0.0323 | 0.0457 | 0.229 (inactive) | 1.18 | -0.992 | -0.454 (inactive)
CC(C)CON=C1[C@H]2CCn3c(=O)n(C)c(=O)n3[C@H]2[C@H](O)[C@@H]2O[C@H]12 | 0.543 | 0.632 | 0.361 | 0.191 | -0.441 | -0.383 | -0.444 (inactive) | -0.581 | 0.0994 | -0.143 (inactive)
C=CC[C@@H]1C=C[C@H](ON=CC[C@@H]2C=C[C@H](OC(C)=O)[C@@H](COC(C)=O)O2)[C@@H](CO)O1 | 0.452 | -0.5 | 0.347 | 0.114 | -0.445 | 0.169 | -0.01 (inactive) | -0.131 | -0.838 | -0.286 (inactive)
CCOC(=O)[C@H](CC(C)C)NC(=O)CCC1CC(OC(=O)NCc2ccc3c(c2)OCO3)CC2(CCCC(COC(=O)NCc3ccccc3)O2)O1 (stereo not given in full) | -0.547 | -0.654 | -1.38 | -3.45 | -1.58 | -0.439 | 0.195 (inactive) | 0.0575 | 0.277 | 1.06 (inactive)
CO[C@@H]1COC(=O)[C@@H]2CCCN2C(=O)[C@@H](C)COC(=O)CCC[C@H]1C | -0.0294 | -0.0132 | 0.586 | -0.407 | 0.498 | -0.189 | -2.2 (inactive) | -0.0065 | -1.2 | -1.07 (inactive)
CON=C(C)CCN1CCCc2nc(C)c(C)cc21 | 0.604 | 0.542 | 0.926 | -1.56 | -0.0679 | 0.791 | -0.195 (inactive) | 0.538 | 0.11 | 0.161 (inactive)
COC(=O)CC=C[C@@H](C)[C@@H](C=NOC[C@@H](O)[C@H]1O[C@@H]2OC(C)(C)O[C@@H]2[C@H]1O)OC | 0.218 | 0.0495 | 0.0068 | -0.952 | 0.216 | 0.103 | -0.637 (inactive) | -0.199 | 0.781 | -0.743 (inactive)
CCOC(=O)[C@H](Cc1ccccc1)NC(=O)CCC1CC(OC(=O)NCc2ccc3c(c2)OCO3)CC2(CCCC(COC(=O)NCCc3ccc(Cl)cc3)O2)O1 (stereo not given in full) | 1.81 | 0.71 | 0.622 | -0.845 | -0.167 | 0.783 | 0.361 (inactive) | -0.162 | -1.27 | -0.455 (inactive)
CC1(C)O[C@H]2O[C@H]([C@H](O)CON=C3[C@H]4CCn5c(=O)n(-c6ccccc6)c(=O)n5[C@H]4[C@H](O)[C@@H]4O[C@H]34)[C@H](O)[C@H]2O1 | -0.359 | 0.104 | -0.0631 | 0.112 | 0.279 | -0.494 | -1.12 (inactive) | 0.438 | 0.223 | 0.065 (inactive)

Compound | z-score [1] | z-score [2] | z-score [3] | z-score [4] | z-score [5] | z-score [6] | z-score [7] | z-score [8] | z-score [9] | z-score [10]
CO[C@H]1COC(=O)[C@H](C)COC(=O)[C@H](C)NC(=O)CC=C[C@H]1C | -0.0718 | 0.996 | -0.248 | 0.0627 | 0.286 | 0.708 | 0.475 (inactive) | -0.218 | 1.3 | 0.724 (inactive)
CC(C)(C)N1C(=O)[C@H]2[C@H]3[C@H](O)[C@H](O)CC(=NOC[C@@H](O)COCc4ccco4)[C@H]3CC[C@H]2C1=O | -0.0309 | 0.676 | 0.082 | 0.406 | -0.139 | -0.368 | 0.856 (inactive) | -0.631 | -0.914 | -0.679 (inactive)
CC(CCN1CCCc2nc(C)c(C)cc21)=NOC[C@@H](C)[C@H](OCc1ccccc1)C(C)C | 0.803 | 1.05 | 1.18 | -2.37 | 0.0389 | 1.94 | -0.584 (inactive) | 0.395 | -1.46 | -0.602 (inactive)
CC(=O)OC[C@H]1O[C@H](CC=NO[C@@H](C)c2cn([C@H](CO)Cc3ccccc3)nn2)C=C[C@@H]1OC(C)=O | -1.04 | -0.0628 | -0.453 | 0.548 | -0.812 | -0.174 | -0.538 (inactive) | 0.15 | -0.76 | 0.095 (inactive)
C[C@@H]1CC[C@H]2C(=O)OC(CN3C(=O)c4ccccc4C3=O)CN2[C@H]1c1ccc(Br)cc1 (stereo not given in full) | 0.0752 | -0.0986 | 0.182 | 0.49 | 0.447 | 0.239 | -0.105 (inactive) | -0.911 | 1.67 | 0.705 (inactive)
CCOC(=O)[C@H](Cc1ccccc1)NC(=O)CCC1CC(OC(=O)NCc2ccc3c(c2)OCO3)CC2(CCCC(COC(=O)NCCCN3CCCC3=O)O2)O1 (stereo not given in full) | 0.0325 | 0.484 | -0.152 | -0.59 | -1.6 | 1.97 | -0.654 (inactive) | 0.517 | 0.547 | 0.529 (inactive)
COC(=O)[C@@H]1CC[C@H](C)[C@@H](c2ccc(Br)cc2)N1 | 0.23 | 0.309 | -0.183 | 0.125 | 0.0204 | -0.0948 | -0.644 (inactive) | -0.295 | 0.214 | -0.284 (inactive)
O=C1[C@H]2[C@H]3[C@H](O)[C@H](O)CC(=NO[C@@H]4O[C@H](CO)[C@@H](O)[C@H](O)[C@H]4O)[C@H]3CC[C@H]2C(=O)N1c1ccc(F)cc1F | -0.32 | 0.528 | -0.846 | 0.0224 | -0.3 | 0.419 | -0.35 (inactive) | -0.177 | -0.709 | 1.09 (inactive)
O=C1C=C[C@@H](O)[C@@H]2[C@@H]3C(=O)N(C4CCCCC4)C(=O)[C@@H]3CC[C@@H]12 | -0.0763 | 0.351 | -0.602 | -1.88 | -2.19 | 1.23 | -0.58 (inactive) | -0.733 | -1.54 | 0.269 (inactive)
COc1ccc2c(c1)O[C@@H](c1cccc(C(F)(F)F)c1)[C@H](O)C2=O | 0.759 | -0.941 | -0.294 | -0.277 | 1.29 | -1.25 | 0.0155 (inactive) | -0.239 | -0.724 | -0.536 (inactive)
CO[C@H]1COC(=O)CC=C[C@@H](C)COC(=O)[C@H]2CCCN2C(=O)CC=C[C@H]1C | 1.22 | -0.429 | 0.707 | 0.462 | 0.18 | 0.722 | 0.00299 (inactive) | 0.418 | 0.748 | -0.823 (inactive)
C[C@H]1CC[C@H]2C(=O)N[C@H](Cc3ccccc3)C(=O)N2[C@@H]1c1ccccc1 | -0.103 | 0.283 | 0.194 | -0.643 | 0.0185 | 0.399 | -0.556 (inactive) | 0.471 | 1.28 | -0.232 (inactive)
COC(=O)CC=C[C@@H](C)[C@@H](C=NOC[C@@H](O)COCc1ccco1)NS(=O)(=O)c1ccc(C)cc1 | -0.393 | -0.295 | 0.3 | -0.833 | -0.623 | -1.23 | 0.0134 (inactive) | -0.655 | -0.436 | -0.44 (inactive)
COc1cccc([C@H](O)Cn2cc(-c3ccc(CON=C(C)C)cc3)nn2)c1 | 0.445 | -0.374 | 0.206 | 1.22 | 0.157 | -0.803 | 0.706 (inactive) | -0.0682 | -0.544 | -0.409 (inactive)
COC(=O)[C@H](C)NC(=O)CCC1CC(OC(=O)NCc2ccc3c(c2)OCO3)CC2(CCCC(COC(=O)NCCC(C)C)O2)O1 (stereo not given in full) | -0.121 | 0.114 | -1.19 | -3.18 | -2.13 | -0.523 | -0.452 (inactive) | -0.253 | 0.177 | 0.442 (inactive)
COc1ccc(COC(=O)NN=C2C[C@@H](O)[C@@H](O)[C@@H]3[C@@H]4C(=O)N(Cc5ccccc5)C(=O)[C@@H]4CC[C@@H]23)cc1 | -0.178 | -0.641 | -0.13 | 0.458 | 1.61 | 0.335 | -0.289 (inactive) | 0.76 | -1.46 | 0.399 (inactive)
